Shown are actives, neighbours in structure and some others; about 2.8% of the full set was active somewhere.
DRD3 antagonist: D3 dopamine receptor (human) antagonism; P35462; AID 652054; D3R cells, DiscoveRx beta-arrestin luminescence, antagonist mode; stronger effect = lower value; hit rate 2.5% among 360,000; max response, negative = inhibition, %; in the data active means max response below about -50%; inconclusive means no clear call, values can overlap the other calls; further: on the % scale 0 is the no-effect control and ±100 the full control effect
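Cells plated overnight at 1500 cells/well, then exposed to library compounds with dopamine controls for 90 minutes at 37 degrees C. DiscoveRx reagent added for 30–60 minutes at room temperature; luminescence read, quantitative HTS format.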
Giardia killer: kills Giardia lamblia; Giardia lamblia trophozoite viability; activity change, % at 7.66 µM, hits read low; hit rate 0.15% among 340,000; AID 540267; in the data active means activity change below about -80%; inconclusive means between about -30% and that limit;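 further: parasites exposed to compound for two days anaerobically before the ATP read; on the % scale 0 is the no-effect control and ±100 the full control effect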
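Giardia trophozoites, 100 cells per well, were exposed to compounds for 48 hrs at 37 deg C under anaerobic conditions; viability was then read as ATP content by bioluminescence after 15-30 min at room temperature.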
DRD3 agonist: agonists of human D3 dopamine receptor | hit rate 0.58% among 410,000 | max activation, % | D3R DiscoveRx beta-arrestin cells, luminescence, 90 min | P35462; in the data active means max activation above about 30%; further: 0% is about no effect
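Agonist-mode cell screen: cells plated at 1500/well and incubated overnight at 37 °C, then exposed to library compounds for 90 min at 37 °C. Detection reagent was added for 30–60 min at room temperature, and luminescence was read.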
B2AR arrestin: agonists driving beta-arrestin recruitment to human beta2-adrenergic receptor; P07550; beta-arrestin recruitment to beta2AR, cell-based reporter; Potency, µM (titrated, usually from 46.1 µM), for inactives: at the top dose activation, most hits filed as activators; hit rate 0.02% among 330,000; AID 492947; active means well fitted activation curve with a large enough effect; inconclusive means small, poorly fitted or top-dose-only effect;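 further: potency means the concentration at half of the fitted maximal effect; 0% = DMSO controls and full agonism = EC100 isoproterenol or metaproterenol; nearly all actives have a fitted effect of over 65% in size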
Target sequence (P07550 whole entry, looked up): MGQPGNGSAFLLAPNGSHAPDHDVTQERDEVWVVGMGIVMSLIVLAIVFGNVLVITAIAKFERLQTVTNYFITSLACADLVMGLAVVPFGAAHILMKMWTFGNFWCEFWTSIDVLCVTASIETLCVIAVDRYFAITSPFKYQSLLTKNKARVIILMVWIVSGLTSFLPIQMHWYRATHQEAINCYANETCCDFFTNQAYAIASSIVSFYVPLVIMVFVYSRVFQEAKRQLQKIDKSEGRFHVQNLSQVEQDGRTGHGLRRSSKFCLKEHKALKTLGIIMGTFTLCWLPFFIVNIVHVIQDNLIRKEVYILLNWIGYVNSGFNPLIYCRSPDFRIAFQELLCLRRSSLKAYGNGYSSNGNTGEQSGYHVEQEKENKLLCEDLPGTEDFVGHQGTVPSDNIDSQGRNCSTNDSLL
* hit, by the source's call; ? = inconclusive; . = no result given; ! = a repeat was not active.

SMILES	DRD3 antagonist	Giardia killer	DRD3 agonist	B2AR arrestin
CCn1c(C)cs/c1=N\S(=O)(=O)c1ccccc1	-22.4	17.0	-13.7	-0.6%
COc1cc(-c2nc(-c3ccc(NC(=O)c4ccc(Br)o4)cc3)no2)cc(OC)c1OC	39.4	19.4	105.4*	0.5%
O=C(CSC1=NCCN1)Nc1cccc(C(F)(F)F)c1	-65.4*	13.8	-11.2	0.1%
CCc1nc2c(OCCC3CCCCC3)cccn2c1N(C)C(=O)C1CC1	-66.0*	.	-19.7	.
CCOc1ccc(-n2nc(CO)c(C(=O)NCc3cccs3)n2)cc1	.	.	6.2	.
COCCNCCCCSc1ccc(Cl)cc1	-59.4*	2.7	-0.8	-0.4%
Cc1[nH]n(-c2ccccc2)c(=O)c1C1(C(F)(F)F)C(=O)N(c2ccccc2)C2=C1C(=O)CC(C)(C)C2 (stereo unspecified)	-16.7	3.0	3.8	0.0%
CSc1sccc1/C=N/O	-55.0*	-2.0	13.9	0.5%
Brc1cccc(OCCN2CCc3ccccc3C2)c1	-73.2*	11.6	8.2	-0.4%
COc1ccc(N2C(=O)CC(N3CCN(c4ccccc4F)CC3)C2=O)cc1 (stereo unspecified)	-65.5*	2.1	4.4	-0.3%
CCOc1cc(/C=C(\C#N)C(=O)Nc2ccc(C)cc2)ccc1OCc1cc(=O)n2nc(CC)sc2n1	.	.	48.0*	.
CC(CN1CCOCC1)OC(=O)C(C)(c1ccccc1)c1ccccc1 (stereo unspecified)	?	24.2	-6.1	0.2%
CCN(CC)c1cc(C)nc2nc(-c3ccc(C)cc3)nn12	.	.	5.7	.
Cc1cnc([N+](=O)[O-])n1CCOC(=O)c1cccc(F)c1	3.2	-80.7*	-5.5	-0.6%
CCC(C)C(=O)Nc1nc(C)c(-c2csc(Nc3cc(Cl)ccc3OC)n2)s1 (stereo unspecified)	1.8	-10.7	48.3*	-0.1%
CC1=C(C(=O)Nc2cccnc2)C(c2ccc(Cl)cc2)n2nc(SCc3ccccc3)nc2N1 (stereo unspecified)	.	.	7.3	.
COc1ccc(C(NC(=O)C2CCN(CCOc3ccc(Cl)cc3Cl)CC2)c2ccccn2)cc1 (stereo unspecified)	-69.6*	.	-24.4	.
O=C(COC(=O)c1ccc2ncsc2c1)NC(=O)C1CCCCC1	.	-5.4	.	.
COc1ccc(C)cc1NC(=O)C1CC(=O)N(CCc2ccccc2)C1 (stereo unspecified)	-5.6	-1.1	40.2*	-0.1%
O=C(NCCC1=CCCCC1)c1ccc2c(c1)N(Cc1ccc(Cl)cc1)C(=O)c1ccccc1S2(=O)=O	.	.	2.4	.
O=C(CCC1CCCC1)N1CCc2c([nH]c3ccccc23)C1c1ccc(Cl)cc1 (stereo unspecified)	.	.	-12.4	.
Cc1ccc(S(=O)(=O)N(CC(O)CN2CCOCC2)c2cc(Cl)ccc2Cl)cc1 (stereo unspecified)	-53.5*	2.7	-17.9	0.4%
CCOC(=O)COc1ccc(CC)cc1C(=O)c1ccn2nc(-c3ccc(F)cc3)cc2n1	.	.	5.5	.
COc1ccc(NC(=O)Nc2ccc(O)c3ccccc23)cc1	-27.4	26.0	32.6*	.
CCNC(=S)NC1CC2CCCC(C1)N2Cc1ccco1 (stereo unspecified)	-28.2	26.6	-20.6	0.0%
SMILES	DRD3 antagonist	Giardia killer	DRD3 agonist	B2AR arrestin
Clc1ccc(CSC2=NCCCN2)cc1Cl	-57.5*	6.3	-10.3	-0.2%
O=[N+]([O-])c1ccc(Nc2nc(N/N=C/c3cccc(F)c3)nc(N3CCCC3)n2)cc1	15.8	15.7	4.6	0.1%
CCC(=O)N1CCc2cc(S(=O)(=O)NC(Cc3ccccc3)C(=O)NCc3ccc(F)cc3)ccc21 (stereo unspecified)	.	.	6.1	.
O=S(=O)(c1ccc(Br)cc1)N1CCCN(Cc2cccc(F)c2)CC1	-10.0	-6.0	-8.4	-0.6%
CCCC(=O)N(C1CC(C)C(C#N)(C#N)C1(C#N)C#N)N(C)C (stereo unspecified)	-61.9*	-2.8	-7.6	-0.7%
CCC(NC(=O)Nc1cc(Cl)ccc1OC)c1c(-n2cccc2)sc2c1CCN(C)C2 (stereo unspecified)	.	.	-17.3	.
COc1ccccc1CCNc1ncnc2nc[nH]c12	.	7.1	.	.
CC(=O)Nc1ccc(S(=O)(=O)N2CCN(c3cc(C(F)(F)F)ccn3)CC2)cc1	-10.3	2.4	-1.4	-1.3%
O=c1[nH]c2ccccc2c(=O)n1Cc1ccccc1	?	-11.0	-1.0	-0.4%
COc1ccc(-c2nnc(NC(=O)c3ccc([N+](=O)[O-])o3)o2)c(OC)c1	-17.5	-99.9*	-2.6	-0.8%
CC(C)=CCCC(C)CN(C)CCc1ccccn1 (stereo unspecified)	-64.3*	-3.7	-59.7	0.3%
CC(C)N(C(=O)CSc1cn(CC(=O)N2CCCCCC2)c2ccccc12)C(C)C	.	.	-1.1	.
CN1CCN(CCC(=O)N2c3ccccc3Sc3ccc(C(F)(F)F)cc32)CC1	-52.9*	12.8	-24.2	0.2%
O=C1/C(=C/c2ccccc2[N+](=O)[O-])COc2ccccc21	-70.7*	17.2	-12.5	-0.4%
COc1cccc2c1cc1c(=O)n(CC(=O)N3CCC(C)CC3)nc(C)n12	0.6	2.6	38.0*!	0.4%
CC(C)c1ccc(-n2cnn(-c3ncccc3[N+](=O)[O-])c2=O)cc1	-83.2*	-0.6	-20.2	0.2%
Cc1cc(C)n(-c2ncccc2[N+](=O)[O-])n1	15.3	13.3	4.5	-0.8%
O=C(CSc1ncc2c(n1)-c1ccccc1N(Cc1ccccc1)S2(=O)=O)Nc1ccccc1	.	.	6.5	.
Clc1ccc(CN2CCC(c3nc4ccc(Cl)cc4[nH]3)CC2)cc1	-73.8*	6.1	-8.0	-0.5%
COc1cccc(CNCCc2c[nH]c3ccccc23)c1OCc1ccccc1	2.7	4.8	-11.7	-0.2%
CCOc1cccc(C(=O)Nc2cccc(-c3nnc(-c4ccccc4)o3)c2)c1	51.1	-7.4	38.6*	0.1%
O=C(CN1C(=O)COc2ccccc21)NCCCN1CCc2ccccc2C1	-76.7*	-3.7	-20.7	0.1%
CCOC(=O)C1=CN(Cc2cccc(F)c2)S(=O)(=O)N(C)C1c1ccccc1 (stereo unspecified)	?	-8.3	-20.4	-0.3%
COc1ccc(-c2ccc(C3C4C=CCC(C)C4C(=O)N3Cc3ccccc3)c(F)c2)cc1C (stereo unspecified)	.	1.3	.	.
CCCCNC(=O)CN1C(=O)c2cccnc2Sc2ccccc21	.	.	-13.4	.
SMILES	DRD3 antagonist	Giardia killer	DRD3 agonist	B2AR arrestin
OC(COc1cccc2ccccc12)CN1CCN(c2cccc(Cl)c2)CC1 (stereo unspecified)	-6.1	10.9	44.8*	-0.3%
O=C(CN(c1ccc(Cl)c(C(F)(F)F)c1)S(=O)(=O)c1ccccc1)N/N=C/c1cccc2c1OCCO2	-62.9*	-9.6	-8.8	0.5%
Cc1ccccc1S(=O)(=O)Cc1ccc(C(=O)NCc2ccccc2Cl)o1	.	.	-2.8	.
O=C(OCc1nnc(-c2ccccc2)o1)c1ccc(CO)cc1	-51.4*	-2.0	-3.9	0.0%
COc1ccccc1NC(=S)N(CCN1CCCCCC1)Cc1cccs1	-57.7*	7.1	-21.9	-0.3%
CCOc1ccc(CC(=O)NCCc2csc(-c3ccc(C(F)(F)F)cc3)n2)cc1	.	.	-4.4	.
Cc1ccc2nc(-c3ccc(NC(=O)CN4CCN(C(=O)c5ccco5)CC4)cc3)sc2c1	0.8	-2.7	35.7*	-0.1%
COc1ccc(Br)cc1/C=C/C(=O)Nc1ccc(C)cc1	-75.2*	-5.0	-31.8	-1.6%

Source: PubChem
